Assay results from PubChem BioAssay (NCI).
This is part of a sample that, as a whole, favours compounds with a hit. Of some 79,000 tested, about 15% had one in any assay. Active and inactive are the calls of the source. Rule as the data show it: active = growth inhibition above about 70%; inactive = the rest.

Tests used:
[1] = NCI Yeast Anticancer Drug Screen. Data for the rad50 strain (AID 155);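 also: 0% = growth of vehicle-only cultures of the same strain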; conditions: S. cerevisiae rad50 strain growth inhibition; at 50.0 µM; stronger effect = higher value
Procedure, shortened: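 Readout: growth inhibition relative to vehicle-treated cultures. Compound exposure was carried out in a genetically defined yeast strain deficient in DNA damage repair.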

[2] = NCI Yeast Anticancer Drug Screen. Data for the mec2-1 strain (AID 157); conditions: S. cerevisiae mec2-1 strain, at 50.0 µM, stronger effect = higher value
Procedure, shortened: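 Mutant yeast (mec2-1) grown with compound; growth inhibition relative to vehicle control reported.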

[3] = NCI Yeast Anticancer Drug Screen. Data for the sgs1 mgt1 strain (AID 161);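 also: 0% = growth of cultures given vehicle only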; conditions: S. cerevisiae sgs1 mgt1 strain, at 50.0 µM, stronger effect = higher value
Procedure, shortened: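 Percent growth inhibition was derived by comparing compound-exposed mutant yeast with vehicle-exposed cultures. The strain carries alterations in DNA damage repair.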

[4] = NCI Yeast Anticancer Drug Screen. Data for the cln2 rad14 strain (AID 165);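 also: 0% = growth equal to vehicle treated cultures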; conditions: S. cerevisiae cln2 rad14 strain, at 50.0 µM, stronger effect = higher value
Procedure, shortened: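 Readout is yeast growth inhibition versus vehicle-treated controls, using a strain with cln2 and rad14 alterations exposed to compound.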

[5] = NCI Yeast Anticancer Drug Screen. Data for the bub3 strain (AID 167); conditions: S. cerevisiae bub3 mutant strain, at 50.0 µM, stronger effect = higher value
Procedure, shortened: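 Readout: yeast growth inhibition, expressed relative to vehicle-only wells. The test organism is a mutant strain from a panel with lesions in DNA repair or checkpoint genes.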

[6] = NCI Yeast Anticancer Drug Screen. Data for the mlh1 rad18 strain (AID 175); conditions: S. cerevisiae mlh1 rad18 strain growth inhibition; at 50.0 µM; stronger effect = higher value
Procedure, shortened: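 Genetically defined yeast (DNA repair-deficient) exposed to compounds; growth inhibition determined relative to vehicle.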

Measured: growth inhibition

O=C1CCCC(C(Sc2ccccc2)(Sc2ccccc2)Sc2ccccc2)C1 (stereo unspecified)
inactive: [1] 62.2% | [2] 5.1% | [3] 65.2% | [4] 37.6% | [5] 21.9%
active: [6] 81.3%

COc1ccc(C(=O)c2ccccc2)c(OC(=O)Nc2c(Cl)cccc2Cl)c1
inactive: [1] -4.25% | [2] -23.9% | [3] 10.2% | [4] 1.05% | [5] -0.1% | [6] 22.6%

CC[N+](CC)(CC)Cc1cc2ccccc2n1C(=O)OC
inactive: [1] -9.25% | [2] -24.4% | [3] -25.8% | [4] -1.4% | [5] -12.2% | [6] -28.9%

COc1ccc(C2=C(N)c3c(Cl)cccc3C2=O)cc1
inactive: [1] 6.35% | [2] 3.4% | [3] 30.2% | [4] 14.8% | [5] 21.5% | [6] -58.2%

CCSCC(N)C(=O)O (stereo unspecified)
inactive: [1] -16.1% | [2] 2.5% | [3] 7.45% | [4] -7.25% | [5] 3.35% | [6] -9%

Cc1ccc(S(=O)(=O)C(=S)N(C)N(C)C)cc1
active: [6] 88%
inactive: [1] 18.2% | [2] 25.4% | [3] 36.4% | [4] -12.9% | [5] 25.4%

O=C(/C=C/c1ccc(Cl)cc1)c1ccccc1O
inactive: [1] -9.15% | [2] 9.8% | [3] -6.05% | [4] -10.8% | [5] -1.25% | [6] 11.1%

c1ccc(-c2ccc(-c3cc4ccccc4c4ccccc34)cc2)cc1
inactive: [1] -13.8% | [2] -15% | [3] -17.2% | [4] -5.8% | [5] -10.3% | [6] -9.2%

CN(C)CCC(=O)N1CCc2c([nH]c3ccccc23)C1c1cccnc1 (stereo unspecified)
inactive: [1] -15.2% | [2] -34.6% | [3] -21.6% | [4] 6.55% | [5] 5.65% | [6] -40.5%

CC(=O)OC1C(COC(N)=O)OC(n2c(-c3ccc(C)cc3)cc(-c3ccccc3)c(C#N)c2=O)C(OC(C)=O)C1OC(C)=O (stereo unspecified)
inactive: [1] -18.4% | [2] 7.25% | [3] 4.75% | [4] 22.4% | [5] 26.9% | [6] 11.3%

CC1CN=C(N(Cc2ccc(F)cc2)C(=O)Nc2ccc(Cl)cc2)S1 (stereo unspecified)
inactive: [1] -35.5% | [2] -8.95% | [3] -41.5% | [4] 1.6% | [5] 7.7% | [6] -34.3%

NC(=O)O/N=C/c1ccc(Cl)cc1
inactive: [1] 2.8% | [2] -16.8% | [3] -13.1% | [4] 10.3% | [5] 17.1% | [6] 9.8%

COc1ccc(COC(=O)NC2CCCCC2)cc1OC
inactive: [1] 2.5% | [2] 19.9% | [3] 25.1% | [4] -9.95% | [5] 37% | [6] 45.9%

O=C1CC(c2ccccc2)C(c2ccccc2)C1C(=O)OC1CCCCC1 (stereo unspecified)
inactive: [1] 0.5% | [2] 2.85% | [3] 0.65% | [4] -62.5% | [5] 0.55% | [6] -15.4%

Oc1ccc2c(c1)OCC(O)(c1ccccc1O)C2 (stereo unspecified)
inactive: [1] 23.8% | [2] -1.95% | [3] 6.3% | [4] 7.95% | [5] 23.2% | [6] 15.3%

N#CC1C2C1C1C=CC2n2c(=O)n(-c3ccccc3)c(=O)n21 (stereo unspecified)
inactive: [1] 3% | [2] 2.5% | [3] 3.25% | [4] 27.4% | [5] 7.15% | [6] 4.95%

COC(=O)C(=O)Cc1cccc(OC(C)=O)c1C(=O)OC
inactive: [1] 8.55% | [2] 6.4% | [3] 6.6% | [4] -94% | [5] 9.35% | [6] 2.6%

O=C(CCl)Nc1ccc(SSc2ccc(NC(=O)CCl)cc2)cc1
inactive: [1] 33.8% | [2] 13% | [3] 47.1% | [4] 43.2% | [5] 10.1% | [6] 12.9%

NC(=O)NCSCNC(N)=O
inactive: [1] -0.7% | [2] -0.2% | [3] -7.35% | [4] 8.15% | [5] -2.75% | [6] 4.5%

CC(C)NC(c1ccccc1)c1ccccc1
inactive: [1] 0.3% | [2] -11.7% | [3] -6.9% | [4] 10.2% | [5] 1.6% | [6] 2.9%

O=c1cc([N+](=O)[O-])c2c([nH]1)CCC2
inactive: [1] -5.3% | [2] 1.3% | [3] 12.8% | [4] -27.8% | [5] -6.15% | [6] -0.5%

CC(=N\N=C(N)N)/C(N=Nc1ccc(S(N)(=O)=O)cc1)=N\N=C(N)N
inactive: [1] -0.75% | [2] 5.55% | [3] 19.4% | [4] -45.6% | [5] -0.55% | [6] 21.3%

COc1ccc2nc(C3CCCCC3C(=O)O)cc(C)c2c1 (stereo unspecified)
inactive: [1] -9.2% | [2] -5.35% | [3] -5.8% | [4] -27.1% | [5] -4.3% | [6] -1.45%

CCOC(=O)NNC(=O)c1ccccc1N(C)C
inactive: [1] -12.4% | [2] -18.6% | [3] -7.05% | [4] -13.7% | [5] 25.1% | [6] -4.45%

Cc1cc2c(c(C(=O)NCCC(=O)O)c1)Oc1c(cc(C)cc1C(=O)NCCC(=O)O)S2
inactive: [1] -26.9% | [2] -13.6% | [3] -8.2% | [4] 3.95% | [5] -44.1% | [6] -2.65%

Cc1cc(O)c(/C=N/C(=S)Nc2ccccc2)c(=O)o1
inactive: [1] -20.4% | [2] -48.8% | [3] -24.1% | [4] -8.65% | [5] -48.2% | [6] -39%

c1ccnnc1
inactive: [1] 15.9% | [2] -29% | [3] 4.8% | [4] -10.2% | [5] -0.4% | [6] 4.25%

Brc1ccc(C=C2c3ccccc3-c3ccccc32)cc1
inactive: [1] -11.1% | [2] -8% | [3] -16.4% | [4] 6.85% | [5] 7.65% | [6] 1.95%

[O-][n+]1cscc1-c1nc2ccccc2[nH]1
inactive: [1] 7.45% | [2] -13.2% | [3] -2.95% | [4] 10.2% | [5] -7.8% | [6] -7.5%

CCCCCCCC(=O)OC(CC)CCCC (stereo unspecified)
inactive: [1] 5.25% | [2] -9.9% | [3] 1.5% | [4] 8.35% | [5] 3.6% | [6] -1.2%

Cc1ccc(CCCC(N)=O)cc1
inactive: [1] 32.1% | [2] -0.15% | [3] 8.85% | [4] 4.1% | [5] -2.15% | [6] 2.55%

COC(=O)/C(=C\Nc1cccc(C)n1)S(=O)(=O)c1ccc(C)cc1
inactive: [1] -33.9% | [2] -1.55% | [3] 18.5% | [4] -21.5% | [5] 7.3% | [6] 12.8%

O=S(=O)(O)ON=C1c2ccccc2-c2ccccc21
inactive: [1] 0.6% | [2] -10.7% | [3] 10.4% | [4] 10.4% | [5] 6.55% | [6] -13.6%

CCOc1ccccc1C1=CCCCCC1
inactive: [1] -0.65% | [2] -5% | [3] -9% | [4] -24.6% | [5] -10% | [6] 1.3%

CCn1nc(C)c2c1C(=O)NCC(=O)N2
inactive: [1] -34.1% | [2] -44.6% | [3] -26.9% | [4] -10.4% | [5] -17.6% | [6] -2.3%

CCNC(=S)NCC
inactive: [1] -11.2% | [2] -28.8% | [3] 20.6% | [4] 6.7% | [5] 0.4% | [6] 17.5%

CN(C)CCNC(=O)c1ccc(NC(=O)c2nc([N+](=O)[O-])cn2C)cc1
inactive: [1] -14.2% | [2] 10.6% | [3] 4.9% | [4] -22.6% | [5] -8.5% | [6] -31.6%

COc1cc(C2c3cc4c(cc3OC(N3CCCCC3)C2C)OCO4)cc(OC)c1OC (stereo unspecified)
inactive: [1] -13.4% | [2] -20.1% | [3] -18.1% | [4] 0.15% | [5] -23.6% | [6] -12.6%

O=C1c2ccccc2C(=O)c2c1ccc(C1C(=O)c3ccccc3C1=O)c2-c1c(C2C(=O)c3ccccc3C2=O)ccc2c1C(=O)c1ccccc1C2=O
inactive: [1] -18.4% | [2] -16.8% | [3] -35.5% | [4] -17.5% | [5] -33.1% | [6] 4.15%

CCn1c(C)nc2ccccc21
inactive: [1] -12.7% | [2] -6.55% | [3] 2.5% | [4] -0.5% | [5] -16.1% | [6] 1.5%

CCCCCCC1(/C=C/c2ccc(Cl)c(Cl)c2)OCCCO1
inactive: [1] 6.15% | [2] 12.2% | [3] 12.6% | [4] -1.55% | [5] 3.2% | [6] 8.1%
